Laboratory results published in paper PMC7862700, “An all-to-all approach to the identification of sequence-specific readers for epigenetic DNA modifications on cytosine”.

Columns and labels:
Experiment in all cases: DAPPL (digital affinity profiling via proximity ligation, sequencing); 10 mM Tris-HCl pH 7.5, 50 mM NaCl, 1 mM DTT, 4% glycerol, room temperature, 30 min; GST-TFs on glutathione beads, 16-mer random dsDNA library, 0.1% formaldehyde crosslink after washing; high values mean tight binding
Details in all cases: protein: recombinant; tags: N-terminal GST; dsDNA, one strand shown
FLI1 = target: T1, FLI1 (Homo sapiens, UniProt Q01543 1-452)
T1 sequence: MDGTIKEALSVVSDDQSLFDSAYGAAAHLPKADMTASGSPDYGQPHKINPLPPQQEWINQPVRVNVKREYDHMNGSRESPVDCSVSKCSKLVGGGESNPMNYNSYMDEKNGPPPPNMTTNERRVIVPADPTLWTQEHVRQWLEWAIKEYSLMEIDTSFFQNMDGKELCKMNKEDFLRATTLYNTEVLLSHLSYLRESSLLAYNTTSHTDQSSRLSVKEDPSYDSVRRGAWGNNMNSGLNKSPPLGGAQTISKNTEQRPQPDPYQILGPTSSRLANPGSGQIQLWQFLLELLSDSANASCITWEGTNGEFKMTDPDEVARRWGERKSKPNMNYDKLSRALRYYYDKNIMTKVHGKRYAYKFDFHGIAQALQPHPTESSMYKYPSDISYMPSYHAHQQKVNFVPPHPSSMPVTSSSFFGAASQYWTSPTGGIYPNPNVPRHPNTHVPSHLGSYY
How it was run: (§1)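 Human transcription factors carrying a GST fusion were produced in yeast, bound to glutathione beads, tagged with DNA barcodes and pooled together with a tag-only sample. Each pool was held with 200 nmole of a random double-stranded 16-mer DNA library in Tris/NaCl/DTT/glycerol buffer for 30 min at room temperature, then washed, crosslinked in 0.1% formaldehyde, proximity-ligated with BsaI/T4 ligase (1 h, 37 °C), PCR-amplified and sequenced on an Illumina NextSeq500. Binding signal is the read frequency of each hexamer for a given factor divided by its frequency in the tag-only sample.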

ELK1 = target: T2, ELK1 (Homo sapiens, UniProt P19419 1-428)
T2 sequence: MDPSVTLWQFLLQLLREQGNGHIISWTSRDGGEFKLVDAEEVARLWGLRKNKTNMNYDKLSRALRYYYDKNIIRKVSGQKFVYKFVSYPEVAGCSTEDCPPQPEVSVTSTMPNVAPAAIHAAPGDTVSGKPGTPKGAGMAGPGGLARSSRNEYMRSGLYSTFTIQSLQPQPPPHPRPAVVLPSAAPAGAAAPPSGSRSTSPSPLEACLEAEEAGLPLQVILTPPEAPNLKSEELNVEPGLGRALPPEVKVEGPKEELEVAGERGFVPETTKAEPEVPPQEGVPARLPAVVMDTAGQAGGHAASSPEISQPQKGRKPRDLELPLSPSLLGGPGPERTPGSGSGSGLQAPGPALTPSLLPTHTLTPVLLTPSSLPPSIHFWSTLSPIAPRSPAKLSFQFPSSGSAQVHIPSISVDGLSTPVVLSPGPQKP
How it was run: as §1

GABPA = target: T3, GABPA (Homo sapiens, UniProt Q06546 1-454)
T3 sequence: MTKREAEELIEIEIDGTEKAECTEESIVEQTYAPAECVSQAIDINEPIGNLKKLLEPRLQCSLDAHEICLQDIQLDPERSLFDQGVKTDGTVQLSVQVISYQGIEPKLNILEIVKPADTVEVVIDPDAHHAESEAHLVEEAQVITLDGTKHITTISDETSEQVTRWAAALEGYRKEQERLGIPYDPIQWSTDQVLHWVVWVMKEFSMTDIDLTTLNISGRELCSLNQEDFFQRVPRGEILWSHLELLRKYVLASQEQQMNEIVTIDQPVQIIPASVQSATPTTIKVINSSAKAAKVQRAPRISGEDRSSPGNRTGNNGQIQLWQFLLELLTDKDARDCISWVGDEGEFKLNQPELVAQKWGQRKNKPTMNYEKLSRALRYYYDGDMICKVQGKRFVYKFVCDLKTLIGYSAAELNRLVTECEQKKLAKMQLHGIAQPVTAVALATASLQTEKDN
How it was run: as §1

ERG = target: T4, ERG (Homo sapiens, UniProt P11308 1-479)
T4 sequence: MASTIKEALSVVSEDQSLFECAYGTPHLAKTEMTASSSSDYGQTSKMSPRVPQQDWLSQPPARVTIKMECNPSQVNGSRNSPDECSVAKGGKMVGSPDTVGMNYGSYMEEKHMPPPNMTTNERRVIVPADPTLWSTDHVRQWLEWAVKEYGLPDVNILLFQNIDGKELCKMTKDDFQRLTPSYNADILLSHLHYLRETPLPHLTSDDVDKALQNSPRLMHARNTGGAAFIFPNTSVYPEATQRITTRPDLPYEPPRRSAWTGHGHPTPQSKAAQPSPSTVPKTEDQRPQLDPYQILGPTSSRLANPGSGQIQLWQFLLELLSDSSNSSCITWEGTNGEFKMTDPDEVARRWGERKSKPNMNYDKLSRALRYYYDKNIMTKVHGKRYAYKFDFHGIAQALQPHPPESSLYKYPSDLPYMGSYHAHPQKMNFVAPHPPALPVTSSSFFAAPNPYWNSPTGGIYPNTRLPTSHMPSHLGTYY
How it was run: as §1

ELF1 = ELF1 (Homo sapiens, UniProt P32519 1-619)
ELF1, sequence (P32519 whole entry): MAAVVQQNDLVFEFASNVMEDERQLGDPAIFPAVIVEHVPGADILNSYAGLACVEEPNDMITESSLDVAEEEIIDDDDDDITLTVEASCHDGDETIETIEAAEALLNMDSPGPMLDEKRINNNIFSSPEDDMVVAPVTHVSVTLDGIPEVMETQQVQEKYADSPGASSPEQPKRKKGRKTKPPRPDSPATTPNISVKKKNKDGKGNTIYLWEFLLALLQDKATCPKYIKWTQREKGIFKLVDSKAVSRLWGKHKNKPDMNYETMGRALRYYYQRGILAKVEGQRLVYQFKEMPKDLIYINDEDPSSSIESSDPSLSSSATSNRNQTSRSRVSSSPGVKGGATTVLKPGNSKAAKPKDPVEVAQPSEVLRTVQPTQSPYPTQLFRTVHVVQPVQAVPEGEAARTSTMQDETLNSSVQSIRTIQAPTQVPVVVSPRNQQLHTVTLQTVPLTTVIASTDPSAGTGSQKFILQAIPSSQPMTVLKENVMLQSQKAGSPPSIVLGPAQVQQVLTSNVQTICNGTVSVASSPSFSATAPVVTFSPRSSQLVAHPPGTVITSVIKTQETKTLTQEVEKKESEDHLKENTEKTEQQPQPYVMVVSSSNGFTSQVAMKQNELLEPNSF
How it was run: as §1

EHF = target: T5, EHF (Homo sapiens, UniProt Q9NZC4 1-300)
T5 sequence: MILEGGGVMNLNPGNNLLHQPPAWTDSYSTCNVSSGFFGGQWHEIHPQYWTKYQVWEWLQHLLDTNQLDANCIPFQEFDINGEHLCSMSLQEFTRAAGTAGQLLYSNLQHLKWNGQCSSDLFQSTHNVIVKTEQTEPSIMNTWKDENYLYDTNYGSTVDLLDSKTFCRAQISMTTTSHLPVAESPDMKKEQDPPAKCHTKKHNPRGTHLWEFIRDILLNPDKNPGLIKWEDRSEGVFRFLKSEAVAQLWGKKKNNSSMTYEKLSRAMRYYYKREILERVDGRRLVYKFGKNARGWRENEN
How it was run: as §1

SPI1 = SPI1 (Homo sapiens, UniProt P17947 1-270)
How it was run: as §1

SPIB = SPIB (Homo sapiens, UniProt Q01892 1-262)
SPIB, sequence (Q01892 whole entry): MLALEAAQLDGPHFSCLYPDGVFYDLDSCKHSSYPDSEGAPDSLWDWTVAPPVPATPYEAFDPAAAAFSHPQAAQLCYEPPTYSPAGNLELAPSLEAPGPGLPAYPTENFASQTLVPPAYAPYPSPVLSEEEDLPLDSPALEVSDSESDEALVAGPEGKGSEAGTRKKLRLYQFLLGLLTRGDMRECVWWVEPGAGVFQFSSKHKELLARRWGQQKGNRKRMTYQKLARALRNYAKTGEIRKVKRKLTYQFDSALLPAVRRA
How it was run: as §1

ELK3 = target: T6, ELK3 (Homo sapiens, UniProt P41970 1-407)
T6 sequence: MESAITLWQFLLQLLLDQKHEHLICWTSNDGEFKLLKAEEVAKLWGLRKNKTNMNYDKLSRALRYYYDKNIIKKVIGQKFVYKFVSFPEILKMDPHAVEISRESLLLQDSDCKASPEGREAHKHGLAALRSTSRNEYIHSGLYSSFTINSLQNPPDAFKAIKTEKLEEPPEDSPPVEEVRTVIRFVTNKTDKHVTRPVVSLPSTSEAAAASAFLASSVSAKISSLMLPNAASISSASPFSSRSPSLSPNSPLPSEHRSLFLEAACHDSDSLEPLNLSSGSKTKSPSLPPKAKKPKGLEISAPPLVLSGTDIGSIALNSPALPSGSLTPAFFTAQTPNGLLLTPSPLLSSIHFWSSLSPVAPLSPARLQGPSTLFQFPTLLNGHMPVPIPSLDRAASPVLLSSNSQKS
How it was run: as §1

Row | Sequence | binding signal (FLI1) | binding signal (ELK1) | binding signal (GABPA) | binding signal (ERG) | binding signal (ELF1) | binding signal (EHF) | binding signal (SPI1) | binding signal (SPIB) | binding signal (ELK3)
1 | TTGCCT | 1.16 fold enrichment (6-mer frequency, TF over GST control) | 1.18 fold enrichment (6-mer frequency, TF over GST control) | 1.15 fold enrichment (6-mer frequency, TF over GST control) | 1.17 fold enrichment (6-mer frequency, TF over GST control) | 1.21 fold enrichment (6-mer frequency, TF over GST control) | 1.13 fold enrichment (6-mer frequency, TF over GST control) | 1.15 fold enrichment (6-mer frequency, TF over GST control) | 1.25 fold enrichment (6-mer frequency, TF over GST control) | 1.3 fold enrichment (6-mer frequency, TF over GST control)
2 | CTGCTA | 1.38 fold enrichment (6-mer frequency, TF over GST control) | 1.53 fold enrichment (6-mer frequency, TF over GST control) | 1.46 fold enrichment (6-mer frequency, TF over GST control) | 1.39 fold enrichment (6-mer frequency, TF over GST control) | 1.47 fold enrichment (6-mer frequency, TF over GST control) | 1.5 fold enrichment (6-mer frequency, TF over GST control) | 1.53 fold enrichment (6-mer frequency, TF over GST control) | 1.43 fold enrichment (6-mer frequency, TF over GST control) | 1.42 fold enrichment (6-mer frequency, TF over GST control)
3 | CATTCC | 1.29 fold enrichment (6-mer frequency, TF over GST control) | 1.2 fold enrichment (6-mer frequency, TF over GST control) | 1.27 fold enrichment (6-mer frequency, TF over GST control) | 1.25 fold enrichment (6-mer frequency, TF over GST control) | 1.25 fold enrichment (6-mer frequency, TF over GST control) | 1.19 fold enrichment (6-mer frequency, TF over GST control) | 1.25 fold enrichment (6-mer frequency, TF over GST control) | 1.3 fold enrichment (6-mer frequency, TF over GST control) | 1.3 fold enrichment (6-mer frequency, TF over GST control)
4 | CAAATA | 1.04 fold enrichment (6-mer frequency, TF over GST control) | 1.13 fold enrichment (6-mer frequency, TF over GST control) | 1.18 fold enrichment (6-mer frequency, TF over GST control) | 1.19 fold enrichment (6-mer frequency, TF over GST control) | 1.17 fold enrichment (6-mer frequency, TF over GST control) | 1.14 fold enrichment (6-mer frequency, TF over GST control) | 1.14 fold enrichment (6-mer frequency, TF over GST control) | 1.19 fold enrichment (6-mer frequency, TF over GST control) | 1.11 fold enrichment (6-mer frequency, TF over GST control)
5 | CTATGC | 1.41 fold enrichment (6-mer frequency, TF over GST control) | 1.56 fold enrichment (6-mer frequency, TF over GST control) | 1.53 fold enrichment (6-mer frequency, TF over GST control) | 1.39 fold enrichment (6-mer frequency, TF over GST control) | 1.47 fold enrichment (6-mer frequency, TF over GST control) | 1.31 fold enrichment (6-mer frequency, TF over GST control) | 1.38 fold enrichment (6-mer frequency, TF over GST control) | 1.48 fold enrichment (6-mer frequency, TF over GST control) | 1.4 fold enrichment (6-mer frequency, TF over GST control)
6 | AATGCG | 1.24 fold enrichment (6-mer frequency, TF over GST control) | 1.27 fold enrichment (6-mer frequency, TF over GST control) | 1.27 fold enrichment (6-mer frequency, TF over GST control) | 1.23 fold enrichment (6-mer frequency, TF over GST control) | 1.21 fold enrichment (6-mer frequency, TF over GST control) | 1.32 fold enrichment (6-mer frequency, TF over GST control) | 1.58 fold enrichment (6-mer frequency, TF over GST control) | 1.31 fold enrichment (6-mer frequency, TF over GST control) | 1.29 fold enrichment (6-mer frequency, TF over GST control)
7 | TCCAAT | 1.21 fold enrichment (6-mer frequency, TF over GST control) | 1.13 fold enrichment (6-mer frequency, TF over GST control) | 1.18 fold enrichment (6-mer frequency, TF over GST control) | 1.13 fold enrichment (6-mer frequency, TF over GST control) | 1.24 fold enrichment (6-mer frequency, TF over GST control) | 1.11 fold enrichment (6-mer frequency, TF over GST control) | 1.14 fold enrichment (6-mer frequency, TF over GST control) | 1.25 fold enrichment (6-mer frequency, TF over GST control) | 1.16 fold enrichment (6-mer frequency, TF over GST control)
8 | ATGCAT | 1.21 fold enrichment (6-mer frequency, TF over GST control) | 1.21 fold enrichment (6-mer frequency, TF over GST control) | 1.22 fold enrichment (6-mer frequency, TF over GST control) | 1.16 fold enrichment (6-mer frequency, TF over GST control) | 1.16 fold enrichment (6-mer frequency, TF over GST control) | 1.22 fold enrichment (6-mer frequency, TF over GST control) | 1.18 fold enrichment (6-mer frequency, TF over GST control) | 1.19 fold enrichment (6-mer frequency, TF over GST control) | 1.29 fold enrichment (6-mer frequency, TF over GST control)
